# Assay results as given in PubChem BioAssay (NCATS).
# Inconclusive results are not listed. A call without a number means that no potency is given here. Calls of active or inactive are those of the source. Unless noted, calls follow the shape of the dose curve; as a rule, active = well fitted curve in the direction sought with a large enough effect; inconclusive = small, poorly fitted or top-dose-only effect, or another doubt; inactive = no such curve, though single readings can be large; an effect the other way counts as inactive or inconclusive.
# Experiments:
# [1] = biological target: Cytochrome P450 1A2 (Homo sapiens) (UniProt P05177); test: p450-cyp1a2 (AID 410; calls by dose curve; also: potency is read from the fitted curve at half-maximal effect)
# Sequence of Cytochrome P450 1A2 (Homo sapiens) (P05177 whole entry, looked up): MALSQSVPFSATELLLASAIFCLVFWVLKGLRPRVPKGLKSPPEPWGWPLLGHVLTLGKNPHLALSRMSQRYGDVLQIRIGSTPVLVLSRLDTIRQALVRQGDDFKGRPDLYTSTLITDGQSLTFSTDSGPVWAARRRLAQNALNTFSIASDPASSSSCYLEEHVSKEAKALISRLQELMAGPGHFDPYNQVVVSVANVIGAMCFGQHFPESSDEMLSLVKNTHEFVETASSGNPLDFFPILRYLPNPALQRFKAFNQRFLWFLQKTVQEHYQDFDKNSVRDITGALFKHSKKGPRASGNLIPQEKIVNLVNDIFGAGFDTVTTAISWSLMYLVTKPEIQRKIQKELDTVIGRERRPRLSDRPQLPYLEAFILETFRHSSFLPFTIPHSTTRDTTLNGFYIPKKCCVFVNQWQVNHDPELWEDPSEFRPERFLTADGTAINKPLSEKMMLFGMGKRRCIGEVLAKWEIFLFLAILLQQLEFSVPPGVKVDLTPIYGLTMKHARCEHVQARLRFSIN
# Method in brief: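 Luminescent readout of luciferin formed from Luciferin-ME by human CYP1A2; data normalized against complete inhibition by 57 uM furafylline. Enzyme 20nM, substrate 100uM at Km, 100mM KPO4 buffer, 60 min reaction at room temperature.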
# [2] = biological target: Glucocorticoid receptor (Homo sapiens) (UniProt P04150); test: GR-GFP Redistribution (AID 450;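 active = compounds whose dose series gives a full or clear partial fitted curve of increased nuclear translocation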; also: potency is read from the fitted curve at half-maximal effect); conditions: U2OS GR-GFP nuclear translocation, laser cytometry, 2 h
# Sequence of Glucocorticoid receptor (Homo sapiens) (P04150 whole entry, looked up, the tested form may be a part): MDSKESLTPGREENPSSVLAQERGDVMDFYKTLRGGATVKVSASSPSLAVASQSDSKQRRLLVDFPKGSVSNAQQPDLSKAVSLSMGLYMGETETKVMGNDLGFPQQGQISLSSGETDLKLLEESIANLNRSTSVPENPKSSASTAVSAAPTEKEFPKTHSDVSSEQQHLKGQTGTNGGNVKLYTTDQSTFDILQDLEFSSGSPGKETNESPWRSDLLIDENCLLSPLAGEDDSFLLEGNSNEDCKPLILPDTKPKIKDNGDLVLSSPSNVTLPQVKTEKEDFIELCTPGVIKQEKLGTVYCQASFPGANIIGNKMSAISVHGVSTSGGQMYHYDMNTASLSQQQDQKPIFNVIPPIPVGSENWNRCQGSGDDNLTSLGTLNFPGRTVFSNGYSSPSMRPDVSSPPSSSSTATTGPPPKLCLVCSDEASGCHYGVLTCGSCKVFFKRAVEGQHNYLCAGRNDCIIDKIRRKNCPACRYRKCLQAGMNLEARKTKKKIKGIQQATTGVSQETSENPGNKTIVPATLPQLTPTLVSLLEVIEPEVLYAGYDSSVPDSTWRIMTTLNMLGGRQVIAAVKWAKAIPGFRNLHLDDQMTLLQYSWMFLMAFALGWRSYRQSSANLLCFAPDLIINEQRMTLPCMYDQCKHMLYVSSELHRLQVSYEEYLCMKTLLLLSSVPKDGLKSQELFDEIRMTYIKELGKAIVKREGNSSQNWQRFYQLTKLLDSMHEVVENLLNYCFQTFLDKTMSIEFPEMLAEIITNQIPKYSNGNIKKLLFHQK
# [3] = biological target: Glucocorticoid receptor (Homo sapiens) (UniProt P04150); test: GR-EFC Redistribution (AID 451; calls by dose curve; also: potency is read from the fitted curve at half-maximal effect); conditions: CHO-K1 GR-EFC translocation, beta-gal luminescence, 2 h
# Method in brief: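 Translocation of GR-ED fusion to nuclear EA restores b-gal, read by luminescence after 1 h room-temperature detection. Engineered CHO-K1 biosensor cells, 1,000/well, exposed 2 h at 37 C to titrations up to 46 uM final.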
# [4] = biological target: Cytochrome P450 3A4 (Homo sapiens) (UniProt P08684); test: qHTS Assay for Activators of Cytochrome P450 3A4 (AID 885); also: nearly all actives have a fitted effect of over 65% in size
# Sequence of Cytochrome P450 3A4 (Homo sapiens) (P08684 whole entry, looked up): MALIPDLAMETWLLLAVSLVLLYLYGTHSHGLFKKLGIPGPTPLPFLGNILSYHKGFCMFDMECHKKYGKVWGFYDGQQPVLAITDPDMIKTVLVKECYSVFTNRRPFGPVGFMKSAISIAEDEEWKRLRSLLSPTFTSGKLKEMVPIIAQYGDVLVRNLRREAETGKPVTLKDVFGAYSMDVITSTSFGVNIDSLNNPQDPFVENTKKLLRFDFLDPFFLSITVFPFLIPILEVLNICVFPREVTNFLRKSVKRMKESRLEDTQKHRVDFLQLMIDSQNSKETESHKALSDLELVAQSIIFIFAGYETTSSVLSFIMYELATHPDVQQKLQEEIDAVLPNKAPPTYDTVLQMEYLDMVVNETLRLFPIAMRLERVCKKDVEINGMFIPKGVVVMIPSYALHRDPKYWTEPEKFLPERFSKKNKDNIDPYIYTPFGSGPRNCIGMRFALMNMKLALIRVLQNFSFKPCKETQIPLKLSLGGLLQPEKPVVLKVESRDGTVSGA
# Method in brief: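 Steps: enzyme/substrate mix dispensed; compound added, 10 min RT; NADPH regeneration solution added, 60 min RT; luciferin detection buffer stops reaction; 20 min later luminescence measured.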
# [5] = test system: Zika virus NS2B-NS3 protease (unlinked complex); test: Confirmatory screen GU AMC qHTS for Zika virus inhibitors (AID 1347153); also: nearly all actives have a fitted effect of over 70% in size
# Method in brief: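 Fluorescence change (ex 340/em 450 nm) over 15 min, ~20% substrate conversion, normalized to no-inhibitor and no-enzyme controls, then Hill-fitted. Unlinked protease at 25 nM; AMC peptide 10 µM.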
# [6] = Confirmatory screen NINDS Rhodamine qHTS for Zika virus inhibitors (AID 1347161); also: nearly all actives have a fitted effect of over 60% in size; also: potency is read from the fitted curve at half-maximal effect;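 as to activity change, negative = inhibition: purified Zika NS2B-NS3 protease with linked NS2B cofactor domain and Rhodamine110 peptide substrate; series mostly up to about 110 µM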
# Method in brief: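 Each compound, titrated, sat 15 min with 25 nM linked protease before 1.5 microM Rhodamine110 substrate went in. Fluorescence gain over the next 15 min, in pH 8.0 Tris with Tween 20, gave Hill-fitted curves.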
# [7] = Vero cells viability qHTS for Zika virus inhibitors (AID 1347167)
# Method in brief: (§1)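 Compounds were tested in concentration series on cells grown in DMEM containing 4% FBS. After 24 to 48 hours, cellular ATP was measured by luminescence with CellTiter Glo.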
# [8] = HepG2 cells viability qHTS for Zika virus inhibitors (AID 1347168); also: potency is read from the fitted curve at half-maximal effect
# Method in brief: as §1
# [9] = test system: Zika virus NS2B-NS3 protease; test: Primary screen GU AMC qHTS for Zika virus inhibitors (AID 1347154); also: nearly all actives have a fitted effect of over 70% in size; also: potency is read from the fitted curve at half-maximal effect
# Method in brief: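 Fluorogenic AMC-substrate cleavage by noncovalent NS2B-NS3 protease complex (25 nM, pH 8.0 Tris buffer with Tween 20) followed for 15 minutes at room temperature (~20% conversion). Percent inhibition from ex340/em450 signal change, fitted by 4-parameter Hill equation.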
# [10] = Tertiary RLuc qRT-PCR qHTS assay for Zika virus inhibitors (AID 1347169); also: top concentration of the series differs between compounds; nearly all actives have a fitted effect of over 55% in size
# Method in brief: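 Orthogonal cell-based readout: luminescence measured 1-1.5 hrs after adding live-cell Renilla substrate to Vero cells that had been infected with ZIKV-RLuc (MOI 1-2) post-compound, incubated 48-72 hrs at 37 degrees C.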
# [11] = Primary qHTS for small molecule stabilizers of the endoplasmic reticulum resident proteome: Secreted ER Calcium Modulated Protein (SERCaMP) assay (AID 1508630)
# Method in brief: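 GLuc-SERCaMP-expressing SH-SY5Y cells, pretreated 16 h with compound, are challenged with thapsigargin to empty ER calcium stores; after 4 h, coelenterazine is added directly to the medium and luminescence is imaged.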
# [12] = test system: Zika virus NS2B-NS3 protease (linked construct); test: Confirmatory screen NINDS AMC qHTS for Zika virus inhibitors (AID 1347152); also: nearly all actives have a fitted effect of over 70% in size; also: potency is read from the fitted curve at half-maximal effect; as to activity change, negative = inhibition: top concentration of the series differs between compounds
# Method in brief: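 IC50s from 4-parameter Hill fits of percent inhibition, based on AMC fluorescence gain (340/450 nm) over 15 min with 10 microM Bz-Nle-KRR-AMC. Enzyme: 1 nM linked NS2B-NS3 in Tris-HCl pH 8.0; 15-min compound preincubation.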
# [13] = test system: Zika virus NS2B-NS3 protease (linked); test: 384 well plate NINDS AMC confirmatory qHTS for Zika virus inhibitors (AID 1347163); also: potency is read from the fitted curve at half-maximal effect; nearly all actives have a fitted effect of over 50% in size
# Method in brief: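 Linked NS2B-NS3 protease (final 5 nM, 30 nM or 60 nM) was preincubated with compounds (final up to 1 mM) for ~15 minutes. Ac-VKTGKR-AMC substrate (final 30 microM) then reacted for 25 minutes at room temperature in the dark. Fluorescence (ex 355/em 460 nm) was normalized to no-enzyme and no-inhibitor controls.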
# [14] = test system: Zika virus NS2B-NS3 protease (linked construct); test: 384 well plate NINDS Rhodamine confirmatory qHTS for Zika virus inhibitors (AID 1347164);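 also: fluorescence from protease cleavage of Ac-LKRR-rhodamine 110 substrate; potency is read from the fitted curve at half-maximal effect; nearly all actives have a fitted effect of over 65% in size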
# Method in brief: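 Fluorescence at 485/538 nm was measured 25 minutes after adding 10 microM Ac-LKRR-Rd substrate, in the dark at room temperature. The protease (5, 30 or 60 nM final) had been preincubated ~15 minutes with compound; aprotinin as control.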
# [15] = biological target: Calcium and integrin-binding protein 1 (Homo sapiens) (UniProt Q99828); test: Primary qHTS for Identification of Calcium Integrin Binding Protein 1 (CIB1) Competitor (AID 1508620);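 also: GST tagged CIB1 binding a fluorescein labelled alphaIIb integrin peptide tracer; top concentration of the series differs between compounds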
# Sequence of Calcium and integrin-binding protein 1 (Homo sapiens) (Q99828 whole entry, looked up): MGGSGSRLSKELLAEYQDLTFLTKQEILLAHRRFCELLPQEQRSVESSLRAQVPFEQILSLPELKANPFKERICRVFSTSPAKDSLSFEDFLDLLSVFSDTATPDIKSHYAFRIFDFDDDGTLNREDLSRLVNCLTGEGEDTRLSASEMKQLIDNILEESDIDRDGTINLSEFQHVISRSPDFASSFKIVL
# Method in brief: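 CIB1-GST (1 uM final) and compound incubated 15 min at room temperature before adding FITC-alphaIIb peptide tracer (100 nM final). Competition for binding read by fluorescence polarization (ex 480, em 540) after another 15 min at room temperature.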
compound,measurement,setting,value
Cc1c(-c2ccc(O)cc2)nn(-c2ccc(O)cc2)c1-c1ccc(OCCN2CCCCC2)cc1,Potency,[1],12.6 µM (active)
same,Potency,[2],> 46 µM (inactive)
same,Potency,[3],> 46 µM (inactive)
same,Potency,[4],inactive
same,Potency,[5],inactive
same,Potency,[6],inactive
same,Potency,[7],inactive
same,Potency,[8],29.4 µM (active)
C=NC(C(=O)N[C@H]1C(=O)N2C1SC(C)(C)C2C(=O)O)c1ccccc1 (stereo partly specified),Potency,[5],inactive
same,Potency,[9],26.7 µM (active)
same,Potency,[7],inactive
same,Potency,[8],inactive
same,Potency,[10],inactive
same,Potency,[11],inactive
Cc1nc2c(c(=O)[nH]1)CSCC2,Potency,[9],inactive
CSc1ccc([C@H]2CN3CCC[C@H]3c3ccccc32)cc1,Potency,[9],inactive
O=C(Nc1ccc(Oc2ccccc2)cc1)O[C@@H]1CO[C@H]2[C@@H]1OC[C@@H]2n1nnnc1-c1ccc(-c2ccccc2)cc1,Potency,[12],inactive
same,Potency,[5],inactive
same,Potency,[10],inactive
C[C@H](CCC(=O)NCC(=O)O)C1CC[C@H]2[C@H]3C(C[C@H](O)[C@]12C)[C@@]1(C)CC[C@@H](O)C[C@H]1C[C@H]3O (stereo partly specified),Potency,[9],inactive
C/C=C1/C(=O)C[C@@H]2[C@H]3CCC4=CC(=O)CC[C@]4(C)[C@@H]3CC[C@]12C,Potency,[9],inactive
CC(Sc1nc2ccccc2[nH]1)C(=O)NN=Cc1cc(Br)ccc1O (stereo unspecified),"activity change, negative = inhibition",[9],1.61% [at 6.83 µM] (inactive)
CC[C@@H]1Cn2c(c3nc(-c4cc(Cl)cc(Cl)c4Cl)nc-3n(C)c2=O)N1,Potency,[9],inactive
C=CC1CN2CCC1C[C@H]2C(O)c1ccnc2ccc(OC)cc12 (stereo partly specified),Potency,[9],inactive
COc1cccc(OC)c1-c1cc(C(=O)NC2(C(=O)O)C3CC4CC(C3)CC2C4)nn1-c1ccc(C(=O)N(C)CCCN(C)C)cc1C(C)C (stereo unspecified),Potency,[9],inactive
Clc1ccc(-c2nn3c(COc4cc(Cl)c(OCc5nnc6sc(-c7ccc(Cl)cc7)nn56)cc4Cl)nnc3s2)cc1,Potency,[12],20 µM (active)
same,Potency,[6],6.31 µM (active)
same,Potency,[13],14.1 µM (active)
same,Potency,[14],28.2 µM (active)
C[C@H](CCC(=O)NCC(=O)O)C1CC[C@H]2C3CC[C@@H]4C[C@H](O)CC[C@]4(C)C3C[C@H](O)[C@]12C (stereo partly specified),Potency,[9],inactive
O=C(OCC#CCSc1nnc(-c2ccc(Cl)cc2)o1)c1ccc(F)cc1,Potency,[12],inactive
same,Potency,[5],inactive
same,Potency,[10],inactive
same,outcome,[15],inactive
Cc1c(C(=O)N(C)C2CCCCC2)sc2nc3ccc(N)cc3n12,Potency,[9],inactive
O=C(O)C(Cc1ccc2c(c1)oc1ccccc12)NCP(=O)(O)O (stereo unspecified),Potency,[9],inactive
CCCCCCCCCCCCCCCCOCC(CO)OC(C)=O (stereo unspecified),"activity change, negative = inhibition",[9],15.1% [at 6.83 µM] (inactive)
CC12CCC3C(CCC4CC(O)CCC43C)C1CC=C2c1ccccc1 (stereo unspecified),Potency,[9],inactive
Nc1ncnc2c1ncn2C1C[C@H](O)[C@@H](CO)O1 (stereo partly specified),Potency,[9],inactive
S=C(NCCCc1cnc[nH]1)NCCCN(Cc1ccc(Cl)c(Cl)c1)c1ccc(Br)cn1,Potency,[9],inactive
Nc1ncnc2c1ncn2[C@@H]1O[C@H](COP(=O)(O)OP(=O)(O)CP(=O)(O)O)[C@@H](O)[C@H]1O,Potency,[9],inactive
